# PI5P4K alpha inh: PI5P4K alpha (human) kinase inhibition. PI5P4Kalpha enzyme, ADP-Glo luminescence, 60 min; stronger effect = lower value. AID 652105. max response, %. P48426. hit rate 1.2% among 330,000; active means max response of -50% or lower; inconclusive means between -30% and -50%; inactive means -30% or higher; further: value at the top dose of about 77 µM; on the % scale 0 is the no-effect control and ±100 the full control effect
# Target sequence (P48426 whole entry, looked up): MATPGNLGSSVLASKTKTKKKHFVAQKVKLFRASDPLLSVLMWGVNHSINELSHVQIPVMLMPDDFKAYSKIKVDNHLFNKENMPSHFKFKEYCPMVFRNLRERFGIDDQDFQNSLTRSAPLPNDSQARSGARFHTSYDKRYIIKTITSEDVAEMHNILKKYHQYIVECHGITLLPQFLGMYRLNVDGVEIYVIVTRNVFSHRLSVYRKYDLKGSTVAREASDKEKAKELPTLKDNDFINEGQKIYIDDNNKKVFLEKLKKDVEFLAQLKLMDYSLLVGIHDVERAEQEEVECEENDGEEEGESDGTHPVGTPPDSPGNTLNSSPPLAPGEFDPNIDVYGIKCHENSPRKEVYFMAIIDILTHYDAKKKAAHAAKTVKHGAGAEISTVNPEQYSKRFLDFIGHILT
#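 ADP-Glo luminescence end-point read after a 60 min room-temperature kinase reaction of PI5P4Kalpha plus substrate, initiated with ATP at 5 microM final. Buffer: 0.038 M HEPES pH 7.4, EGTA, 0.1% CHAPS, 5% DMSO.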
# POLI inh: DNA polymerase iota (human) inhibition; Potency, µM (top dose mostly 115 µM), inactives show at the highest dose activity, negative = inhibition, usual class: inhibitors; Pol iota fluorescent replication assay, 10 min; Q9UNA4; AID 588590; hit rate 1% among 390,000; further: potency means the concentration at half of the fitted maximal effect
#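 Fluorescent replication assay read twice, at 0 min and 10 min after adding 50 nM (final) substrate. Enzyme (10 nM) and compounds were first incubated 15 min at room temperature; enzyme-free buffer wells were negative controls.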
# PI4K2A inh: PI4K2A (human) kinase inhibition; Q9BTU6; activity change, negative = inhibition, % at 76.9 µM; purified PI4K2A, ADP-Glo luminescence, 1 h; stronger effect = lower value; hit rate 0.13% among 420,000; in the data active means activity change below about -50%; inconclusive means mostly about -30% to -49%;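 further: -100% = wells without enzyme as full effect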
#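 Compounds are screened against recombinant PI4K2A using PI as substrate and ATP, the latter dispensed at 300 microM. Reactions run one hour at ambient temperature before ADP-Glo detection; full inhibition defined by wells lacking enzyme.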
# POLH inh: inhibitors of human DNA polymerase eta. recombinant Pol eta, fluorescent DNA replication assay. Potency, µM (top dose mostly 114 µM), for inactives: at the top dose activity change, negative = inhibition, most hits filed as inhibitors. hit rate 1.2% among 390,000. AID 588591; further: potency means the concentration at half of the fitted maximal effect; on the % scale 0 is the no-effect control and ±100 the full control effect
#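 Pol eta (10 nM) was preincubated with compounds for 15 min at room temperature, after which fluorescent replication substrate (50 nM final) was added to start the reaction. Fluorescence was read kinetically at 0 and 10 min.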
# POLB inh: blocks human DNA polymerase beta activity | P06746 | Pol beta primer extension/strand displacement, fluorescence kinetic | Potency, µM (highest dose often 114 µM), for inactives: top-dose activity change, negative = inhibition, most hits filed as inhibitors | hit rate 1.3% among 340,000; further: potency means the concentration at half of the fitted maximal effect; on the % scale 0 is the no-effect control and ±100 the full control effect
#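 Reaction started by 50 nM substrate onto compound-treated Pol beta (10 nM, 15 min preincubation, room temperature); plates read at 0 min and 10 min. Normalized concentration-effect data fitted by four-parameter Hill equation.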
# POLK inh: blocks human DNA polymerase kappa activity; purified Pol kappa, fluorescent DNA synthesis assay, 10 min; hit rate 0.53% among 400,000; Q9UBT6; AID 588579; Potency, µM (highest dose often 107 µM), inactives show at the top dose activity, negative = inhibition, most hits filed as inhibitors; further: potency means the concentration at half of the fitted maximal effect; on the % scale 0 is the no-effect control and ±100 the full control effect
#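 First, compounds were pin-transferred onto 10 nM Pol kappa. After 15 min at room temperature, substrate was added to 50 nM final. Fluorescence was then measured kinetically at 0 and 10 min.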
# * = called active by the depositor; i = inactive; ? = inconclusive; nt = no result shown; ! = a repeat was not active; [ ] = dose if it differs, or a comment. Hits are enriched below; roughly 2.8% of the tested compounds scored in any of these assays. Unless noted, the call rests on the fitted dose curve; in most records, active means well fitted inhibition curve with a large enough effect; inconclusive means small, poorly fitted or top-dose-only effect, or another doubt; inactive means no such curve, though single readings can be large or run the other way.
SMILES,PI5P4K alpha inh,POLI inh,PI4K2A inh,POLH inh,POLB inh,POLK inh
COc1cccc(OC)c1-c1nn2c(-c3cc(-c4ccccc4)n[nH]3)nnc2s1,-66*,28µM*,4,6.3µM*,?,28µM*
COc1ccc(S(=O)(=O)NCCC(=O)NC2CCCCC2C)cc1[N+](=O)[O-] (stereo not drawn),-12,50µM*,-7,-18%,nt,-21%
CCOc1ccc(S(=O)(=O)Nc2ccc(C(=O)N/N=C/c3c(C)nn(-c4ccccc4)c3N3CCCC3)cc2)cc1,-74*,11%,-2,-2%,30%,-12%
CN(C)c1ccc(N=NS(=O)(=O)O)cc1,nt,nt,i,nt,nt,nt
Cc1ccc2c(CC(=O)Nc3nnc(C(C)C)s3)coc2c1C,nt,-4%,-2,0%,2%,12%
Cc1c(C(=O)O)sc2nc(/C=C/c3cccc(F)c3)[nH]c(=O)c12,-55*,-5%,-1,79µM*,45µM*,9%
O=C(O)c1ccc(NC(CSCc2ccc(F)cc2)C(=O)O)c([N+](=O)[O-])c1 (stereo not drawn),nt,79µM*,-5,-1%,3%,-15%
CSC1=N/C(=C\c2ccc(Br)o2)C(=O)S1,4,7.1µM*,-5,8.9µM*,40µM*,32µM*
COc1ccc(-n2nnc(-c3nsc(NC(=O)c4cccs4)n3)c2C)cc1OC,nt,-27%,-1,-9%,-6%,4%
O=c1[nH]c(NC2CCCCC2)c([N+](=O)[O-])c(=O)[nH]1,-76*,-2%,1,-11%,40%,-8%
Cc1ccc(N=Cc2cc(Cc3ccccc3Cl)cc([N+](=O)[O-])c2O)c(O)c1,-69*,?,?,50µM*,16µM*,-81%
Cc1cc(C(=O)OCC(=O)Nc2sc3c(c2C#N)CCC(C)C3)c2ccccc2n1 (stereo not drawn),-1,56µM*,-7,79µM*,18µM*,?
COc1ccc(OCc2nn3c(-c4ccco4)nnc3s2)cc1,-22,-7%,2,?,?,-6%
CCOC(=O)C1=C(CS(=O)(=O)c2ccc(C)c(C)c2)NC(=O)NC1c1ccccc1OCC (stereo not drawn),nt,41%,5,-16%,15%,-3%
Cc1ccc2nc(-c3ccc(SCC(=O)Nc4ccc5c(c4)OCCO5)nc3)[nH]c2c1,-15,?,0,?,14µM*,-30%
O=C(O)CC/C(=C\c1ccc(N2CCOCC2)c([N+](=O)[O-])c1)c1nc2ccccc2s1,1,6%,-5,-9%,25%,-7%
N#C/C(=C\c1ccc(OCc2ccc(C(=O)O)cc2)cc1)C(=O)N1CCOCC1,-23,?,2,28µM*,13%,-28%
CCOC(=O)C1CCN(C(=O)Nc2ccc3nc(-c4ccco4)c(-c4ccco4)nc3c2)CC1,-70*,2.8µM*,?,2.8µM*,1.6µM*,16µM*
O=C(Nc1ccc(Br)cc1F)c1cnn2c1NC(=C1CC1)C=C2C(F)F,nt,?,nt,nt,nt,32µM*
Cc1cc(C)nc(SCc2ccc(C(=O)N/N=C/c3ccco3)cc2)n1,-4,100%,2,-4%,14µM*,-3%
COc1ccc(C(=O)COC(=O)c2cc(C)no2)c(OC)c1,?,50µM*,-8,?,nt,-41%
CCCc1nc2oc3cc(OC)ccc3c(=O)c2c(=O)n1Cc1ccco1,?,?,?,?,45µM*,-43%
O=C1/C(=C\c2ccncc2)SC(=S)N1C1CCCCC1,0,4%,0,-16%,79µM*,-8%
O=C(O)CP(=O)(O)O,0,13µM*!,1,-4%,1%,8%[60.1 µM]
COC(=O)c1cc(O)c(O)c(O)c1,-5,16%,-1,-15%,?,-11%
SMILES,PI5P4K alpha inh,POLI inh,PI4K2A inh,POLH inh,POLB inh,POLK inh
Cc1ccc(NCc2ccc(O)c3ncccc23)cc1,?,69%,-1,-16%,3%,1%
Fc1ccc(N=C2NN=C(c3cc(F)ccc3F)CS2)cc1,-13,145%,-1,-15%,14%,-10%
O=S1(=O)c2ccc(Br)cc2OC[C@@H](c2ccccc2)N1Cc1cn(CCC2OCCO2)nn1,nt,nt,0,nt,nt,nt
O=C1CCC/C1=C/Nc1ccc(Cl)cc1,0,-13%,-1,-6%,-9%,-2%
C/C(=N\NC(=O)c1cc2ccccc2cc1O)c1cc2ccccc2o1,-91*,22µM*,-6,56µM*,7.1µM*,79µM*
CCOc1ccc2oc(C(=O)N(C)CC(=O)Nc3ccc(OCC)c(OCC)c3)c(C)c2c1,-4,-6%,5,-19%,nt,-9%
CCC(=O)Nc1nnc(S(=O)(=O)N(C)Cc2ccccc2)s1,nt,-5%,-5,-7%,12%,-6%
CCNC(=O)C1CCCN(C(=O)Cc2ccc3ccccc3c2)CC1 (stereo not drawn),-3,nt,1,nt,nt,nt
CC(OC(=O)c1ccc2ccccc2c1)C(=O)N(C)Cc1ccccc1 (stereo not drawn),2,-3%,5,-11%,nt,-10%
Nc1cccc2nc3ccccc3cc12,0,-15%,0,14%,8.9µM*,8%
COc1cc2nc(N(C)C)nc(NC3CCN(C)CC3)c2cc1OC,nt,25µM*,nt,nt,nt,?
COC1=C/C(=C/c2c(N)n3nc(CC(=O)N4CCCCC4)sc3nc2=O)C=CC1=O,-64*,?,-5,50µM*,-2%,?
CCC(=O)N1c2ccccc2CC1C(=O)NCCCN1CCN(c2cc(C)ccc2C)CC1 (stereo not drawn),nt,2%,0,-15%,3%,1%[60.1 µM]
O=C1C(=O)C(Cl)=C(Cl)C(Cl)=C1Cl,-54*,nt,-29,nt,nt,nt
O=C(O)c1ccc(-c2ccc(Cl)cc2Cl)o1,?,3%,-3,6%,17%,-10%
N[C@@H](C(=O)O)c1ccc(C(=O)O)cc1,nt,nt,nt,nt,nt,-5%[19.4 µM]
O=C(Nc1cccc([N+](=O)[O-])c1)c1cccc(C(=O)Nc2cccc([N+](=O)[O-])c2)c1,2,-14%,-2,2%,1.1µM*,-9%
C/C(=C\C(=O)c1cccnc1)Nc1ccc(O)cc1,nt,-4%,-61*,-2%,-1%,-8%
Cc1ccc(NC(=O)c2c(C)oc3ccc(O)c(CN4CCCCC4)c23)cc1,nt,26%,0,-21%,?,-3%
O=C(CSc1nnc(-c2ccccc2F)n1Cc1ccco1)Nc1ccccc1-c1ccccc1,nt,nt,-5,nt,nt,nt
Nn1c(SCc2ccc([N+](=O)[O-])cc2)nnc1-c1cc(-c2ccccc2)n[nH]1,nt,nt,-2,nt,nt,nt
COC(=O)c1nc(NC(=O)c2ccc(Br)cc2)n[nH]1,0,-3%,-2,-3%,13%,-12%
O=C(N/N=C/c1c(O)n(-c2ccccc2Cl)c(=O)c2ccccc12)C1COc2ccccc2O1 (stereo not drawn),-53*,39%,3,-15%,-2%,-32%

# Bioassay records as filed in PubChem BioAssay.
